# Source: PubChem
# Calb FLC = affects C. albicans growth with fluconazole. 300,000 compounds, 0.57% hits. growth inhibition, % (test concentration not listed). AID 1979. C. albicans CaCi-2 (fluconazole-resistant clinical isolate) + fluconazole, Alamar Blue growth, 48 h;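 active = growth inhibition above about 58% in most replicates, limit read from the data, passing the limit was not always enough; inconclusive = exactly half the replicates above a set limit; inactive = most replicates below a set limit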;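 note: all wells also contain fluconazole at 8 µg/ml as a sub-toxic cotreatment; 0% = median of DMSO wells and 100% = median of geldanamycin control wells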
# TIM10 inh = growth inhibitors of TIM10 yeast strain | S. cerevisiae TIM10 strain growth, BacTiter-Glo luminescence, 24 h | inhibition, % at 10 µM | 330,000 compounds, 1.4% hits | AID 463195;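 active = inhibition of 40% or more at the single tested concentration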;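 note: wild-type TIM10 isogenic control strain grown at permissive 25 °C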
# tim23-1 inh = inhibits growth of tim23-1 mutant yeast; S. cerevisiae tim23-1 growth, BacTiter-Glo luminescence, 24 h; 330,000 compounds, 1.3% hits; inhibition, % at 20 µM; AID 463212;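 active = growth inhibition of the mutant yeast at or above 50%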;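 note: temperature-sensitive mutant grown at 25 °C; plate controls were DMSO-treated mutant yeast for no effect and medium wells lacking yeast for full effect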
# PfHsp90 yeast 2 = growth inhibition of yeast expressing Plasmodium Hsp90. 310,000 compounds, 0.32% hits. S. cerevisiae expressing PfHsp90, BacTiter-Glo ATP, 48 h; yeast lacking PDR1 and PDR3 efflux regulators. inhibition, % at 9.4 µM. AID 504621;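 active = every replicate shows inhibition above about 80%, whatever the replicate mean, limit read from the data; inconclusive = mean inhibition reaches the set limit but some replicate falls short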;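 note: 0% = DMSO neutral controls and 100% = 20 µM radicicol positive controls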
# tim10-1 inh = inhibits growth of tim10-1 mutant yeast; S. cerevisiae tim10-1 ts strain growth, BacTiter-Glo, 24 h; inhibition, % at 20 µM; 330,000 compounds, 2.2% hits;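 active = inhibition of at least 40%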;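 note: mutant grown at 25 °C; 0% = DMSO wells with yeast and 100% = wells holding no yeast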
# SKKanGAS inh = SKKanGAS growth inhibition; S. pyogenes SKKanGAS, kanamycin growth, BacTiter-Glo, 6 h; inhibition, % at 7.5 µM; 300,000 compounds, 1.3% hits; AID 1662;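 active = mean replicate score, as percent of positive control median, at least 50; inconclusive = mean below 50 but one replicate at or above 50; inactive = mean and every replicate below 50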;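 note: strain carries kanamycin resistance gene driven by streptokinase promoter and grows in 40 µg/ml kanamycin; loss of luminescence reflects streptokinase promoter inhibition or plain growth inhibition; 0% = median of DMSO wells and 100% = positive control at its reference dose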
# tim10-1 confirm = confirmation of tim10-1 mutant yeast growth inhibitors. shares compounds with tim10-1 inh. S. cerevisiae tim10-1 ts strain growth, BacTiter-Glo, 24 h. inhibition, % at 20 µM. 7,400 compounds, 56% hits;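 active = inhibition of yeast growth at or above a set limit in either of two repeat tests at 20 µM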;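 note: tim10-1 mutant grown at permissive 25 °C to find synthetic lethal compounds; 0% = DMSO yeast wells and 100% = medium wells without yeast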
# tim10 confirm = TIM10 yeast growth inhibition, confirmed; inhibition, % at 10 µM; shares compounds with TIM10 inh; 4,600 compounds, 63% hits; S. cerevisiae tim10 strain growth, BacTiter-Glo luminescence, 24 h;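 active = inhibition of yeast growth at or above a set limit in either of two replicates at 10 µM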;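 note: this counterscreen used the strain with wild-type TIM10; 0% = yeast with DMSO and 100% = medium wells lacking yeast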
# * hit, by the source's call; ? = inconclusive; nt = not tested or not shown. Compounds with a hit are over-represented: about 4.7% of the library has one in this group of screens.
SMILES,Calb FLC,TIM10 inh,tim23-1 inh,PfHsp90 yeast 2,tim10-1 inh,SKKanGAS inh,tim10-1 confirm,tim10 confirm
O=C1c2ccccc2C(=O)c2c1ccc1c(=O)n(C3CCCCC3)[nH]c21,?,50.5*,44.1,-13.4,49.5*,?,39.0*,53.6*
Cc1cccc2c1NC(=O)C2(O)N1CCCC(C)C1 (stereo not given),-18.7,7.9,10.9,11.3,15.4,3.4,nt,nt
CCc1cccc2sc(N3CCN(C(=O)c4ccc([N+](=O)[O-])o4)CC3)nc12,14.0,57.9*,8.0,8.2,79.1*,58.7*,73.7*,89.4*
O=S(=O)(c1ccc(-c2nc3ccccc3s2)cc1)N1CCCC1,-1.3,9.0,1.2,-12.0,3.1,-1.8,nt,nt
Cc1ccc(S(=O)(=O)N2CCCCC2)cc1C(=O)NCCCN1CCOCC1,-1.9,6.6,-4.7,8.8,-7.7,3.1,nt,nt
N/C(=N\OC(=O)c1ccc2c(c1)OCO2)c1cccc([N+](=O)[O-])c1,-10.4,43.8*,22.9,-19.3,48.4*,2.0,32.7*,26.1
O=Nc1c(O)n(Cc2ccc(Cl)cc2Cl)c2ccccc12,27.1,41.6*,38.2,6.3,51.9*,11.6,18.5,39.0*
C(=N\Nc1nc2ccccc2s1)/c1ccc2c(c1)OCO2,-7.2,21.0,12.7,-47.1,27.7,-3.3,nt,nt
Cc1cccnc1Nc1nc(-c2ccccc2)cs1,-44.7,0.6,49.6,-7.2,7.7,13.9,nt,nt
CCOc1ccc(/C=N/NC(=O)Nc2ccccc2)cc1,?,23.6,13.4,nt,12.4,-0.5,nt,nt
FC(F)(F)Oc1ccc(NC(=S)Nc2ccc(OC(F)(F)F)cc2)cc1,-1.5,57.0*,49.0,16.3,50.0*,71.7*,62.4*,70.5*
N#Cc1nc(-c2cccs2)oc1NCCc1ccccc1,13.1,64.8*,36.3,nt,57.0*,6.0,38.1*,67.8*
Cc1nn2c(-c3ccc(F)cc3)ccnc2c1Br,-0.2,9.5,21.3,4.7,9.0,-1.4,nt,nt
Cc1nc(N2CCC(C)CC2)c2oc3ccccc3c2n1,5.9,45.6*,45.9,-6.3,48.9*,12.9,27.4,46.8*
COc1ccc2c(=O)c(-c3cnn(-c4ccccc4)c3)c(C)oc2c1,-17.9,69.9*,46.4,11.4,48.3*,-4.8,29.1,65.2*
Cc1ccccc1C(=O)O/N=C(\N)c1cccc([N+](=O)[O-])c1,18.3,50.1*,47.9,8.8,67.8*,-0.7,73.9*,48.4*
Cc1ccc(C(c2nnnn2CCc2ccccc2)N2CCC(C)CC2)cc1 (stereo not given),4.2,46.9*,44.3,-0.5,44.9*,7.6,35.9*,-4.2
CCOC(=O)c1cccc(C2=CC(=O)CC(C)(C)C2)c1,nt,-3.2,40.5,4.4,8.8,nt,nt,nt
O=c1c2c(nc3n1CCS3)c1cc(F)ccc1n2Cc1cc(=O)n2cc(Cl)ccc2n1,-11.3,22.7,-9.3,nt,17.6,1.0,nt,nt
Clc1ccc(Nc2nc(C3CC3)cs2)cc1,-20.9,43.1*,47.9,-18.0,53.7*,11.4,48.8*,19.6
CC(C)(C)c1ccc(-c2cc(N)n[nH]2)cc1,2.9,13.0,1.2,-0.8,12.5,2.6,nt,nt
COc1ccc2nc(NC(=O)CN(c3ccc(C)cc3)S(=O)(=O)c3c(C)nn(C)c3C)sc2c1,23.9,41.5*,40.1,nt,44.7*,25.7,30.9*,44.1*
Cc1ccc(/C=C/C(=O)Nn2cnnc2)cc1,22.0,41.7*,44.7,15.8,55.7*,2.2,27.0,38.8*
C[C@H]1CC[C@H]2C(=O)N3[C@H](c4ccccc4Br)[C@@H](C)CC[C@H]3C(=O)N2[C@@H]1c1ccccc1Br,-17.9,44.4*,47.0,nt,40.5*,11.0,32.7*,40.9*
Cn1nc(C(F)(F)F)c2cc(NC(=O)OCc3ccc(F)cc3)sc21,-11.6,56.2*,-6.4,-15.5,57.8*,0.0,48.8*,54.0*
SMILES,Calb FLC,TIM10 inh,tim23-1 inh,PfHsp90 yeast 2,tim10-1 inh,SKKanGAS inh,tim10-1 confirm,tim10 confirm
COc1cc(C(=O)Oc2c(OC)cc(C(=S)N3CCOCC3)cc2OC)cc(OC)c1OC,-0.6,-0.9,11.4,-5.4,15.4,-1.9,nt,nt
O=C(CCNS(=O)(=O)c1ccc2nsnc2c1)N1CCN(c2ccncc2)CC1,nt,-22.4,-90.5,-2.2,-58.2,nt,nt,nt
CC(C)CC(=O)NC(=S)Nc1ccc(Cl)cn1,-6.7,46.8*,49.7,39.7,43.0*,-10.9,37.5*,40.1*
O=C(C1CCN(S(=O)(=O)c2cnc[nH]2)CC1)N1CCN(c2ccc([N+](=O)[O-])cc2)CC1,-3.9,-10.1,9.7,-2.8,14.7,2.9,nt,nt
COc1ccc(CCN2C(=O)NC(NS(=O)(=O)c3ccccc3)(C(F)(F)F)C2=O)cc1OC (stereo not given),-10.4,7.0,-1.4,-8.7,-15.1,1.7,nt,nt
O=C(Nc1ccc(OC(F)F)cc1)Nc1cccc(C(F)(F)F)c1,-18.0,63.3*,43.5,16.9,57.2*,59.5*,51.4*,52.3*
Cn1c(=O)n(Cc2ccccc2)c(=O)c2c1nc1n2CCCN1CCc1ccccc1,37.2,47.0*,42.0,51.7,43.5*,5.7,40.9*,34.1*
Cc1coc2c1C(=O)C(=O)c1c-2ccc2c1CCCC2(C)C,12.9,43.6*,47.4,-76.5,47.7*,41.8,37.6*,36.5*
CCCCN(CC)CCCNC(=O)c1cc2cc3ccc(OC)cc3nc2o1,-1.2,65.9*,47.3,1.9,42.5*,4.9,44.5*,-21.0
Cc1cccc(CNc2ncnc3ccc(-c4ccccc4Cl)cc23)c1,nt,0.0,21.6,-7.1,12.2,nt,nt,nt
Cc1cc(C)c(C)c(S(=O)(=O)N2CCN(C(=O)c3ccccc3OCc3c(C)noc3C)CC2)c1C,nt,15.3,20.8,14.0,24.2,nt,nt,nt
Cc1ccc(C)c(N2C(=O)C3C4C=CC(CC4)C3C2=O)c1 (stereo not given),-0.4,-2.2,8.0,-3.3,1.3,-1.7,nt,nt
COc1cc(OC)cc(-c2sc3ccc(OC)cc3c2C#CC2(N)CCCCC2)c1,nt,44.7*,12.3,-2.3,43.6*,nt,18.2,26.4
Cc1ccc(NC(=O)CCn2c(=S)oc3ccccc32)cc1F,-1.3,6.2,17.9,-1.2,-17.0,-0.5,nt,nt
CC(=O)Oc1c(-c2ccco2)oc2ccccc2c1=O,61.7,62.1*,48.1,-47.7,53.3*,-1.1,49.1*,61.2*
Cc1nnc(NC(=O)CCn2c(=O)oc3ccccc32)s1,-3.9,-24.3,5.9,6.5,15.3,0.2,nt,nt
O=C1/C(=C/c2cccs2)SC(=S)N1c1cccc(O)c1,29.5,60.8*,47.2,7.7,41.0*,10.1,56.8*,61.0*
